Screens deposited in PubChem by several laboratories.
Most compounds without a hit are left out; they make up all but 27% or so of the library.
Cav32 inh – Cav3.2 calcium influx blockers – cell-based, Fluo-4 calcium fluorescence, FDSS, MLSMR library, primary screen; Cav3.2-expressing cells; active compounds read low; B-score at 10 µM; 100,000 tested, 4% active;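 active = single-dose well whose peak fluorescence ratio is a statistical outlier from its plate by either plate-standardised score or position-corrected B-score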
CYP2C9 inhib – blockers of cytochrome P450 2C9 activity – biochemical, luminescence, ADME assay, primary screen | CYP2C9 Supersomes, luciferin-H conversion | inhibition, % at 5 µM | 96,000 tested, 20% active;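 active = blocking of liver enzyme CYP2C9 beyond about 50% at 5 µM, limit read from the data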
Target sequence (P11712 whole entry, looked up): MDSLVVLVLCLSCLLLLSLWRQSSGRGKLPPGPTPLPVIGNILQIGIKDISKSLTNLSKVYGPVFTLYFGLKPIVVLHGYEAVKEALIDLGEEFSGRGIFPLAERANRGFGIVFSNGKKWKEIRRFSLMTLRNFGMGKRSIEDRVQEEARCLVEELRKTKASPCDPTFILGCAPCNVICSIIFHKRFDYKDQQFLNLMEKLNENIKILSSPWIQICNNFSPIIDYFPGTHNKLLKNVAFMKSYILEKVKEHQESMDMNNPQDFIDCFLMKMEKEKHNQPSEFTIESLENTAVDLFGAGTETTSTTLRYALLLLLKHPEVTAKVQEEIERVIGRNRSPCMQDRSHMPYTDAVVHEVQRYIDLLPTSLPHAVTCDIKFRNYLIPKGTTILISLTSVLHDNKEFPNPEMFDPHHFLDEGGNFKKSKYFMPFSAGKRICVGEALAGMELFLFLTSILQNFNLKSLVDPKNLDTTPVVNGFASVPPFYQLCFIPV
PTK2B oligo ant – antagonists of Pyk2 self-association, primary screen, Q293 cells, FERM NanoBiT luminescence, HTS; active compounds read low; z-score (the deposit names both 25 µM and 10 µM); 99,000 tested, 0.83% active; AID 1347419, 2020;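 active = Z-score of -3 or lower, scaled per plate to the spread of control and sample wells; inactive = z-score above -3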;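 also: negative z-score means lost luminescence so less FERM oligomerization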
CYP2C19 inh – blockers of cytochrome P450 2C19 activity – biochemical, luminescence, ADME assay, primary screen; AID 778, 2007; P33261; CYP2C19 Supersomes, luciferin-H EGE luminescence, 30 min; 96,000 tested, 21% active; inhibition, % at 5 µM;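 active = CYP2C19 inhibition above a set limit at 5 µM in the primary screen, cut at about 50% in these data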
CYP2C9 act – human CYP2C9 activators, primary screen, biochemical, luminescence | Cytochrome P450 2C9 (Homo sapiens), P11712 | recombinant CYP2C9, luciferin-H conversion; active compounds read high; factor 1 = untreated enzyme, 0 = blocked | activation factor at 5 µM | 96,000 tested, 1.4% active;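 active = activation factor of 2 or more for CYP2C9 at a 5 µM dose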
CYP2C19 activ – human CYP2C19 activators, primary screen, biochemical, luminescence. recombinant CYP2C19, luciferin-H EGE luminescence; active compounds read high; 0 = fully inhibited enzyme, 1 = untreated enzyme. activation factor at 5 µM. Cytochrome P450 2C19 (Homo sapiens), P33261. 96,000 tested, under 10 active;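 active = activation factor of at least 2 at 5 µM in the primary screen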
Of the large screens only hits and unclear results are named; the others gave an inactive call.

Cc1cc(Cl)cc(C)c1OCCCCn1ccnc1	CYP2C9 inhib 96.4, CYP2C19 inh 100.4
CCCCC(NC(C)=O)c1nc2ccccc2[nH]1 (stereo unspecified)	CYP2C19 inh 64.2 (no result: PTK2B oligo ant)
Cc1cccc(Oc2sc(C(=O)c3ccccc3)c(N)c2C#N)c1	CYP2C19 inh 61
COc1ccc(C2NC(=O)NC(C)=C2C(C)=O)cc1 (stereo unspecified)	none (no result: CYP2C9 inhib, CYP2C19 inh, CYP2C9 act, CYP2C19 activ)
CCc1nnc(NC(=O)CSc2nc3c(cc2C#N)CCC3)s1	none
CCCC(=O)Nc1ccc2oc(-c3ccncc3)nc2c1	CYP2C9 inhib 78, CYP2C19 inh 56
O=C(N[C@@H](Cc1ccc(O)cc1)C(=O)O)c1cccnc1	none (no result: CYP2C9 inhib, PTK2B oligo ant, CYP2C19 inh, CYP2C9 act, CYP2C19 activ)
Cc1ccccc1NS(=O)(=O)c1ccc(C2CNC(=O)C2)cc1 (stereo unspecified)	CYP2C19 inh 56
CC(NC(=O)Cc1cccs1)C(c1cccs1)N1CCOCC1 (stereo unspecified)	none (no result: CYP2C9 inhib, CYP2C19 inh, CYP2C9 act, CYP2C19 activ)
CCOc1ccc2c(c1)C(C)=CC(C)(C)N2C(=O)Nc1ccccc1	CYP2C19 inh 61
CCOC(=O)Cn1cnc([N+](=O)[O-])n1	none
COc1ccccc1NC(=O)Nc1ccc(Br)cn1	none
CCn1c(SCC(=O)Nc2ccccc2C(=O)OC)nnc1-c1ccoc1C	CYP2C19 inh 94.5
COc1ccccc1OCc1ccc(C(=O)n2nc(C)c(Cl)c2C)o1	none
Cc1oc(-c2cccs2)nc1CS(=O)CC(=O)NCCCN1CC(C)CC(C)C1 (stereo unspecified)	CYP2C9 inhib 69.1 (no result: PTK2B oligo ant)
COC(=O)c1ccc(C2NC(=S)N(c3ccccc3)C(C)=C2C(=O)Nc2ccccc2OC)cc1 (stereo unspecified)	CYP2C9 inhib 81, CYP2C19 inh 80
COc1cccc(C2=CC(=O)CCC2)c1OC	none (no result: CYP2C9 inhib, PTK2B oligo ant, CYP2C19 inh, CYP2C9 act, CYP2C19 activ)
COc1ccc(NC(=O)CN(c2ccc(C(C)C)cc2)S(=O)(=O)c2c(C)noc2C)cc1OC	CYP2C19 inh 52 (no result: PTK2B oligo ant)
CCOC(=O)C(CC)(CC)C(=O)/C=C/c1cccc(Br)c1	none (no result: CYP2C9 inhib, CYP2C19 inh, CYP2C9 act, CYP2C19 activ)
COC(=O)C1CCN(C(=O)c2sc3nc(-c4ccc(F)cc4)cn3c2C)CC1	CYP2C9 inhib 62.0
Cc1nnc(SCC(=O)Nc2nsc(-c3ccccc3)n2)s1	none
CCOc1cccc(C(=O)NC(=S)Nc2ccc(N3CCCC3)cc2)c1	none
COc1ccc(CNC(=O)c2ccccc2SC)cc1	CYP2C19 inh 90
CC(O)CN1C(=O)C(CC(=O)Nc2ccc(Cl)cc2)SC1=Nc1ccccc1 (stereo unspecified)	CYP2C9 inhib 67, CYP2C19 inh 72
CCN(CC)C(=O)CSC1=C(C#N)C(c2cccs2)C=C(C)N1 (stereo unspecified)	CYP2C19 inh 59.7
COc1ccc(C2C(C(C)=O)=C(C)Nc3ncnn32)cc1OC (stereo unspecified)	none
Cc1ccc(S(=O)(=O)N2CCN(C(=O)c3cc4c(C)nn(-c5ccccc5)c4s3)CC2)cc1	none
Cc1cccc(NC(=O)CSc2nnnn2C)n1	none
Cc1ccc(S(=O)(=O)Nc2c3ccccc3nc(=O)n2-c2ccccc2)cc1	none
Cc1ccc(Cl)cc1N1CCN(S(=O)(=O)c2c(C)[nH]c(=O)[nH]c2=O)CC1	none
CN(C)S(=O)(=O)c1cc(C(=O)NCC2CCCO2)c(Cl)cc1Cl (stereo unspecified)	none
CCOc1ccc(C(=O)c2ccncc2)cc1	CYP2C9 inhib 75.1, CYP2C19 inh 87.1
CCN1C(=O)C(O)(CC(=O)c2ccc(-n3cccc3)cc2)c2ccccc21 (stereo unspecified)	none (no result: CYP2C9 inhib, CYP2C19 inh, CYP2C9 act, CYP2C19 activ)
CN=C(Nc1cc(C)nn1-c1ccccc1)c1ccc(F)cc1	CYP2C19 inh 92
COCC(=O)N(C)C1(c2nnnn2CCOC(=O)Nc2ccc(Cl)cc2)CCCC1	none
O=Cc1ccc2noc(-c3ccc(F)cc3)c2c1	none
CCc1ccccc1NC(=O)NC1CCCCC1	none
O=C(NN=C1C2CC3CC(C2)CC1C3)c1cc(Cl)ccc1O	none (no result: Cav32 inh, CYP2C9 inhib, CYP2C19 inh, CYP2C9 act, CYP2C19 activ)
Cc1ccc(-c2nnn(CC(=O)N(CC(=O)NC3CCCC3)c3cnc4ccccc4c3)n2)o1	CYP2C9 inhib 76.6
C#CCOCCOCCOCCNc1nc(N2CCOCC2)nc(N2CCN(C(=O)[C@H](C)n3cc(CCCN=C(N)N)nn3)CC2)n1	none (no result: CYP2C9 inhib, PTK2B oligo ant, CYP2C19 inh, CYP2C9 act, CYP2C19 activ)
Cn1c(/C=N/c2nc3ccccc3[nH]2)nc2ccccc21	none
Cc1c(NC(=O)c2cnn3c2NC(c2ccc(Br)cc2)CC3C(F)(F)F)c(=O)n(-c2ccccc2)n1C (stereo unspecified)	Cav32 inh -7.77 (no result: CYP2C9 inhib, CYP2C19 inh, CYP2C9 act, CYP2C19 activ)
CN(C(=O)c1ccco1)c1nc2c(s1)CCCC2	CYP2C9 inhib 62.3
COc1cccc(/C=C/C(=C2\C(=O)N(c3ccccc3)N=C2C)c2ccc(Br)cc2)c1OC	none (no result: Cav32 inh, CYP2C9 inhib, CYP2C19 inh, CYP2C9 act, CYP2C19 activ)
O=C(Cn1nnc(-c2ccccc2)n1)Nc1ccc2c(c1)OCO2	none
O=C(CN1C(=O)C2CC=CCC2C1=O)Nc1ccc(S(=O)(=O)NC2=NCCCCC2)cc1 (stereo unspecified)	none
COc1ccccc1CNC(=O)c1ccc(NS(C)(=O)=O)cc1	CYP2C9 act 2
COc1ccccc1N(CC(N)=O)S(=O)(=O)c1ccc(C)cc1	none
O=C(CNC(=O)c1ccco1)OCc1ccc(C(=O)Oc2ccccc2)cc1	CYP2C9 inhib 58
O=C(Cn1cnc2c(nnn2-c2ccc(F)cc2)c1=O)N1CCCC1	none
CCCCC(CC)CNC(=O)C1CCCN(S(=O)(=O)c2cnc[nH]2)C1 (stereo unspecified)	CYP2C9 inhib 92.7, CYP2C19 inh 100.4 (no result: PTK2B oligo ant)
c1ccc(COc2ccc(-c3csnn3)cc2)cc1	CYP2C19 inh 68
O=C1COc2ccc(C(=O)c3ccccc3)cc2CN1	none
CC(CC(=O)Nc1ccncc1)c1ccccc1 (stereo unspecified)	CYP2C9 inhib 95.6, CYP2C19 inh 98.0
CCn1nc(C)c(/C=C2\CCCC3=C2OC(N)=C(C#N)C3c2c(C)nn(CC)c2C)c1C (stereo unspecified)	none (no result: PTK2B oligo ant)
CCCC(=O)Nc1ccc(-c2nc3cc(C)c(C)cc3o2)cc1	none
O=C(CSc1nnc(-c2ccco2)o1)NC1CCCCC1	CYP2C19 inh 55.3
Cc1cc(C(=O)NCc2ccc(C(=O)O)o2)c(C)o1	none
Cc1noc(C)c1CSc1ncnc2ccccc12	CYP2C9 inhib 86, CYP2C19 inh 96
CC1CCN(C(=O)Cn2c(=O)n(CCc3ccccc3)c(=O)c3ccccc32)CC1	none
O=C(O)CC1SC(=Nc2ccccc2)N(c2ccccc2)C1=O (stereo unspecified)	none
